Calb FLC: C. albicans growth inhibition with fluconazole, primary screen, CaCi-2 strain, Alamar Blue fluorescence. C. albicans CaCi-2 (fluconazole-resistant clinical isolate) + fluconazole, 48 h. growth inhibition, % (test concentration not listed). 0.57% of 300,000 active. AID 1979, 2009;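 active = growth inhibition above about 58% in most replicates, limit read from the data, passing the limit was not always enough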;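 also: all wells also contain fluconazole at 8 µg/ml as a sub-toxic cotreatment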
Rin1 Abl inh: inhibitors of Rin1-Abl protein binding, primary screen, biochemical, TR-FRET; Tyrosine-protein kinase ABL1 (Homo sapiens) + Ras and Rab interactor 1 (Homo sapiens), …; inhibition, % at 7.35 µM; 0.4% of 360,000 active; AID 588664, 2011; in the data active = inhibition above about 5%, passing the limit was not always enough
Target sequence (P00519 whole entry, looked up): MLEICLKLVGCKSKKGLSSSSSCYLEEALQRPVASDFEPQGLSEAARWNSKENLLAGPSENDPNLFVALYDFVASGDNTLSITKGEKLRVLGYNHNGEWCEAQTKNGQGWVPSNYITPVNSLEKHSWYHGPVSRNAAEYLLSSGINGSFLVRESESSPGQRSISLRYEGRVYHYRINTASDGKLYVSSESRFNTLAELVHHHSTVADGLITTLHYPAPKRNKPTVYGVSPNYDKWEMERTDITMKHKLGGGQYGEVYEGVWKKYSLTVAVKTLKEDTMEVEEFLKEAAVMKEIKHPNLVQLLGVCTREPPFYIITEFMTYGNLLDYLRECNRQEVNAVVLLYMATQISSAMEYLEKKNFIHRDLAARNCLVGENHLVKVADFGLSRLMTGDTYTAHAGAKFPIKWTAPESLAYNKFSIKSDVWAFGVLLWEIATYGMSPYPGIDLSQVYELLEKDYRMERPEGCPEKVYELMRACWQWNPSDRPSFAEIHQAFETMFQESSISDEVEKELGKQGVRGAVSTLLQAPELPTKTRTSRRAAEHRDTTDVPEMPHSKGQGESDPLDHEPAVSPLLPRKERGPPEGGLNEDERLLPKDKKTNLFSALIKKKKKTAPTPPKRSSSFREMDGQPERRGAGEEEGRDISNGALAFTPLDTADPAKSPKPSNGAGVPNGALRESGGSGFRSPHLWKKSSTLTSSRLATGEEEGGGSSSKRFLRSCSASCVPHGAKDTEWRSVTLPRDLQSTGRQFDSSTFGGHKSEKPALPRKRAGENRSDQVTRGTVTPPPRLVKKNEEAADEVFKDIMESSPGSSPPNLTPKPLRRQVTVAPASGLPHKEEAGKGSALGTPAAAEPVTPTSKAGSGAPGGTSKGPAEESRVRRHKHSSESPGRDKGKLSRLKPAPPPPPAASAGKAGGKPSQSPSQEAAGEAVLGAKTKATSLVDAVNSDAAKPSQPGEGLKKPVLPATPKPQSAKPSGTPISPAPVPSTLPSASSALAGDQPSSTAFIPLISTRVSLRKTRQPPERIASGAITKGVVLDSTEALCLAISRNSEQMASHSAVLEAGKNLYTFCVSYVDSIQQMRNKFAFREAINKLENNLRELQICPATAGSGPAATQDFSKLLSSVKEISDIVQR
Target sequence (Q13671 whole entry, looked up): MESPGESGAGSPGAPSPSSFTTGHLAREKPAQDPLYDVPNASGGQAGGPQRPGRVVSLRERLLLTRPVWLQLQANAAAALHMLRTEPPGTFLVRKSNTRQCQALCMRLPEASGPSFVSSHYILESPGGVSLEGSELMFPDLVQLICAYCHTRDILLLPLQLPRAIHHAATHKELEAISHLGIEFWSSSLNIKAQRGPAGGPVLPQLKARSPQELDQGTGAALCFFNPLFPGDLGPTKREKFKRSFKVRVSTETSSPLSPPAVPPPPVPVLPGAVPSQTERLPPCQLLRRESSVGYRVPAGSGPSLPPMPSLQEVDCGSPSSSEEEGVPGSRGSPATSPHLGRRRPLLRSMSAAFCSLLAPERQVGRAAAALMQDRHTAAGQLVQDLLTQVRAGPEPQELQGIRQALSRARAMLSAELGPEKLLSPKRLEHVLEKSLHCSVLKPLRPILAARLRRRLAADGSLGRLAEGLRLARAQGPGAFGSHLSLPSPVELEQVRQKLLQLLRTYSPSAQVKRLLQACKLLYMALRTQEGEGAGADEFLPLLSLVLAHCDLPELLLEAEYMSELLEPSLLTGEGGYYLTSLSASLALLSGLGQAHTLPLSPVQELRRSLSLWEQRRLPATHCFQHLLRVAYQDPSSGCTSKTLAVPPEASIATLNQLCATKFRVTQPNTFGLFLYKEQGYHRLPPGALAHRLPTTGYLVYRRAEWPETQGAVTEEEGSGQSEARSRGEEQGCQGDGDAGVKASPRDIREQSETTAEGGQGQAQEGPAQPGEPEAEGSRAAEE
PfM18AAP inh-1: PfM18AAP inhibitors, malaria aminopeptidase, primary screen, biochemical, QFRET, recombinant enzyme; M18 aspartyl aminopeptidase (Plasmodium falciparum 3D7); H-Glu-NHMec fluorogenic cleavage; inhibition, % at 7.35 µM; 1.2% of 290,000 active;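 active = inhibition above the campaign mean inhibition over all tested compounds plus 3 SD, cut at about 28% in these data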
CTSL1 counter-1: Fasciola hepatica cathepsin L1 inhibitors, primary screen, counter-screen for PFM18AAP inhibitor project, biochemical, QFRET, fluorogenic peptide substrate | recombinant F. hepatica cathepsin L1, Z-Leu-Arg-MCA fluorescence | inhibition, % at 5.96 µM | 0.49% of 300,000 active;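 active = inhibition above the mean of all tested compounds plus 3 SD, set per screening campaign, cut at about 17% in these data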
PfM18AAP inh-2: PfM18AAP inhibitors, malaria aminopeptidase, confirmation, biochemical, QFRET, recombinant enzyme, triplicate | shares compounds with PfM18AAP inh-1 | H-Glu-NHMec fluorogenic cleavage | inhibition, % at 7.35 µM | 28% of 2,400 active | AID 2170, 2009;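 active = mean inhibition over replicate wells above the hit cutoff set for the earlier primary screen, cut at about 29% in these data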
CTSL1 counter-2: cathepsin L1 inhibitors, retest, confirmation, counter-screen for PFM18AAP inhibitor project, biochemical, QFRET, triplicate; purified cathepsin L1, Z-Leu-Arg-MCA fluorescence; inhibition, % at 5.96 µM; shares compounds with PfM18AAP inh-1; 2,400 tested, under 10 active; AID 2178, 2009;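 active = average inhibition across replicates above the hit cutoff set in the earlier primary screen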
A number is an active result; - = inactive; . = no result given. The list is not random: actives were taken first. Their share in the collection is about 2.1%.

SMILES | Calb FLC | Rin1 Abl inh | PfM18AAP inh-1 | CTSL1 counter-1 | PfM18AAP inh-2 | CTSL1 counter-2
O=C(CCC(=O)OCC(=O)c1ccc([N+](=O)[O-])cc1)NC1CCCCC1 | - | - | 33.5 | - | - | -
CN1CCN(NC(=O)CN2C(=O)S/C(=C\c3c(Cl)cccc3Cl)C2=O)CC1 | - | - | 42 | - | - | -
CC1(C)CC(N2CCOCC2)=CC(=S)N1 | . | - | . | . | . | .
Cc1ccc(NC(=O)Cn2nc(C(=O)O)c3ccccc3c2=O)cc1S(=O)(=O)N1CCCCCC1 | . | - | . | . | . | .
OC(Cn1cnnc1)c1ccccc1 (centres undefined) | - | - | 79 | - | 76 | -
COc1ccc(N=C(c2ccccc2)c2c(C)[nH]n(-c3ccccc3)c2=O)c(OC)c1 | - | - | - | - | . | .
CN1CCN(C(=O)CSc2nc(-c3cccs3)cc(-c3cccs3)c2C#N)CC1 | - | - | - | - | . | .
O=S(=O)(c1ccc(NC(=S)N/N=C/c2ccc(O)c(O)c2)cc1)N1CCOCC1 | - | - | 57.2 | - | 33.7 | -
COc1ccc(/C=C2\CN(Cc3ccccc3)C/C(=C\c3ccc(OC)c(O)c3)C2=O)cc1O | - | - | 45 | - | - | -
CC1(C)Cc2c(c(N3CCOCC3)nc3sc(C(=O)Nc4cccc(Cl)c4)c(N)c23)CO1 | - | - | 41 | - | - | -
NC(=S)NNc1ccnc2cc(Cl)ccc12 | - | - | 55 | - | 28 | -
O=S(=O)(Nn1cnnc1)c1ccccc1 | - | - | 37 | - | 61 | -
CCN(CC)CCCNC(=O)C1CCN(C(=O)c2oc3cc4sc(N(C)C)nc4cc3c2C)CC1 | - | - | - | - | . | .
Nc1ncc(-c2ccc(F)cc2)nc1N1CCN(CCO)CC1 | . | - | . | . | . | .
COC(=O)c1ccc(Cn2c(C)c(C(=O)Nc3cccc(Oc4ccccc4)c3)sc2=O)o1 | . | - | . | . | . | .
O=C(NCc1cccnc1)NC1(C(F)(F)F)Oc2ccc(Cl)cc2O1 (centres undefined) | - | - | 80 | - | 83 | -
CCCCCCCCC(=O)N1C(C)CCC1C (centres undefined) | . | - | . | . | . | .
CCOc1cc(N2CCOCC2)c(OCC)cc1NC(=O)COC(=O)COc1cc(C)cc(C)c1 | - | - | . | - | . | .
COc1cc(/C=N/Nc2ccc(S(N)(=O)=O)cc2[N+](=O)[O-])cc(OC)c1O | - | - | 45 | - | - | -
O=C1C=C(Nc2cccc(O)c2)CC(c2ccco2)C1 (centres undefined) | - | - | 44.1 | - | - | -
COC(C[C@@H]1O[C@H]1[C@H](O)[C@@H](C)OCc1ccccc1)OC | - | . | . | - | . | .
COc1ccc(C2/C=C\CN3CCC[C@H]3C(=O)N2Cc2ccc(F)cc2)cc1 (some centres undefined) | . | - | . | . | . | .
CCOc1cc(N2CCOCC2)c(OCC)cc1NC(=O)COC(=O)c1ccccc1C | - | - | - | - | . | .
CC(C)(C)c1ccc(O)c(N)c1 | - | . | 46 | - | 76 | -
CN(C)CCCN(C(=O)c1ccc(C(=O)c2ccccc2)cc1)c1nc2cc3c(cc2s1)OCCO3 | - | - | - | - | . | .
SMILES | Calb FLC | Rin1 Abl inh | PfM18AAP inh-1 | CTSL1 counter-1 | PfM18AAP inh-2 | CTSL1 counter-2
O=C(Nc1ncn[nH]1)c1ccc([N+](=O)[O-])cc1[N+](=O)[O-] | - | - | 44 | - | 34 | -
O=C1NC(=S)SC1=C1CCCC1 | - | - | 36 | - | - | -
Oc1c(Br)cc(/C=N/Nc2ccc(Cl)nn2)cc1Br | - | - | 34 | - | - | -
c1ccc(CNc2ccc(CNc3ncn[nH]3)cc2)cc1 | - | - | - | - | . | .
Cc1c(NC(=O)c2cnc(Cl)c(Cl)c2)c(=O)n(-c2ccccc2)n1C | - | - | - | - | . | .
C=CCc1c(C)nc(-c2ccccc2)nc1N/N=C(\C)c1ccc(N)cc1 | - | - | 52 | - | - | -
CN1CCN(C(=S)C(=O)Nc2ccc(Br)cc2)CC1 | - | - | 55 | - | - | -
O=C(NCc1ccccc1F)Nc1ccc([N+](=O)[O-])cc1 | - | - | - | - | . | .
CN(C(=O)CSc1nc2ccc(Cl)cc2[nH]1)C1CCS(=O)(=O)C1 (centres undefined) | . | - | . | . | . | .
C(=C\c1ccccc1)/C=N/Nc1nncc(-c2ccccc2)n1 | - | . | - | - | . | .
CCOC(=O)C1=C(C)NC(C)=C(C(=O)OCC)C1c1ccc([N+](=O)[O-])s1 | - | - | - | - | . | .
O=C(Nc1ccccc1C(=O)O)c1ncn[nH]1 | - | - | 77 | . | 58 | -
O=C1c2ccccc2NC(c2ccc(-c3ccc(F)cc3)o2)N1O (centres undefined) | . | - | . | . | . | .
CC(=O)OCC1OC(n2ccc(=O)[nH]c2=O)C(O)C1O (centres undefined) | - | - | - | - | . | .
Cc1cc(NC(=O)NC2(C(F)(F)F)Oc3ccc(Cl)cc3O2)no1 (centres undefined) | - | - | 88 | - | 83 | -
CCCNC(=O)CSc1nnc(-c2ccc(F)cc2)o1 | - | - | - | - | . | .
COc1cc(/C=C(/C#N)C(=O)Nc2ccc(Cl)cc2)ccc1Oc1nc(Cl)ncc1F | - | - | - | - | . | .
CC(NC(=O)CN1C(=O)NC2(CCCCC2)C1=O)c1ccc(S(N)(=O)=O)cc1 (centres undefined) | . | - | . | . | . | .
O=C(N/N=C/c1ccc(-c2ccccc2[N+](=O)[O-])o1)c1cccnc1 | - | - | - | - | . | .
CC(Sc1ccc(S(=O)(=O)N2CCOCC2)cc1[N+](=O)[O-])C(=O)O (centres undefined) | - | - | 33 | - | - | -
Clc1ccc2nc(-c3ccccc3)c(CC3CCCCC3)n2c1 | . | - | . | . | . | .
CN(C)S(=O)(=O)N(CC(=O)Nc1ccccc1F)c1ccccc1 | - | - | - | - | . | .
CCN(CC)P(=O)(Nc1ccc([N+](=O)[O-])cc1)c1c(C)nn(CCC#N)c1NC(=O)c1ccc(Cl)cc1 (centres undefined) | - | - | 58 | - | - | -
Fc1ccc(Oc2ncccn2)c(F)c1 | - | - | - | - | . | .
COc1cc(/C=c2\sc3n(c2=O)CCCN=3)ccc1O | - | - | - | - | . | .
SMILES | Calb FLC | Rin1 Abl inh | PfM18AAP inh-1 | CTSL1 counter-1 | PfM18AAP inh-2 | CTSL1 counter-2
COc1cccc(N(CC(=O)NC2CCCCC2)C(=O)c2snc(C(N)=O)c2N)c1 | - | - | - | - | . | .
COc1cc(/C=N/Nc2ncc(C(F)(F)F)cc2Cl)cc(OC)c1O | - | - | 35 | - | 31 | -
Cn1c(SCC(=O)c2ccc(O)c(O)c2)nnc1-c1cccs1 | - | - | 46 | - | - | -
Cn1c(=O)n(Cc2ccccc2Cl)c(=O)c2c1[nH]c(=S)n2C | - | - | 36 | - | - | -
Clc1ccccc1Cn1nnc2ccccc21 | - | - | - | - | . | .
CC(=O)Nc1ccc(S(=O)(=O)Nc2nccc(/C=C/c3ccc(Cl)cc3)n2)cc1 | - | - | - | - | . | .
Oc1ccc(N2CCN(c3ccnc4cc(Cl)ccc34)CC2)cc1 | - | - | 38 | - | - | -

Screening results deposited in PubChem by several laboratories.
